Rows were chosen to be rich in hits. Some 19% of all compounds tested hit in one or more screens of this group.
RORgamma inh: qHTS for inhibitors of ROR gamma transcriptional activity; Nuclear receptor ROR-gamma (Mus musculus), P51450; Drosophila S2 Gal4-RORgamma UAS-luciferase reporter, 20 h; Potency, µM (top dose mostly 53.6 µM), for the others: at the top dose activity change, negative = inhibition, hits mostly inhibitors; actives 5.4% (n = 310,000); AID 2551, 2010; further: nearly all actives have a fitted effect of over 60% in size
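Read-out: Photinus luciferase luminescence; inhibitors lower reporter signal. Insect Schneider cells with Gal4-ROR gamma fusion under metallothionein promoter, UAS reporter; 700 uM final copper sulfate induction, 20 hr, ambient temperature.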
Gal4-VP16 FLuc: VP16 counterscreen qHTS for inhibitors of ROR gamma transcriptional activity; actives 3.5% (n = 310,000); Potency, µM (series often up to 53.6 µM), for inactives: at the highest dose activity, negative = inhibition, hits mostly inhibitors; Drosophila S2 Gal4-VP16 UAS-luciferase, luminescence, 20 h;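 further: Gal4-VP16 expression switched on by copper sulfate through the metallothionein promoter; nearly all actives have a fitted effect of over 50% in size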
TDP1 cell noCPT: qHTS for Inhibitors of human tyrosyl-DNA phosphodiesterase 1 (TDP1): qHTS in cells in absence of CPT. actives 15% (n = 420,000). DT40 Tdp1-/- hTDP1 cells, no CPT, ATP luminescence, 48 h. Potency, µM (titrated, usually from 46.2 µM), without a hit: at the top dose activity change, negative = growth inhibition, most hits filed as inhibitors. AID 686978, 2013; further: nearly all actives have a fitted effect of over 55% in size
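Compound effects on proliferation are scored in DT40 Tdp1-/-;hTDP1 cells in the absence of CPT. ATP levels (CellTiter-Glo luminescence) are recorded after a ≥48 hr, 37 °C incubation.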
DT40 TDP1 CPT: qHTS for Inhibitors of human tyrosyl-DNA phosphodiesterase 1 (TDP1): qHTS in cells in presence of CPT | chicken DT40 Tdp1-/-;hTDP1 cells + 20 nM CPT, ATP luminescence, 48 h | Potency, µM (titrated, usually from 46.2 µM), without a hit: at the highest dose activity change, negative = growth inhibition, usual class: inhibitors | actives 12% (n = 420,000) | AID 686979, 2013; further: nearly all actives have a fitted effect of over 55% in size
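Chicken DT40 Tdp1-/- cells complemented with human TDP1, 400 cells/well, exposed to compounds plus 20 nM camptothecin for at least 48 h at 37 C; viability read as ATP content by CellTiter-Glo luminescence.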
TDP1 block: qHTS Assay for Inhibitors of Tyrosyl-DNA Phosphodiesterase (TDP1); recombinant TDP1, AlphaScreen DNA substrate cleavage; AID 485290, 2010; Potency, µM (top dose mostly 130 µM), for the others: at the highest dose activity change, negative = inhibition, most hits filed as inhibitors; Tyrosyl-DNA phosphodiesterase 1 (Homo sapiens), Q9NUW8; actives 0.28% (n = 350,000); further: nearly all actives have a fitted effect of over 40% in size
Target sequence (Q9NUW8 whole entry, looked up): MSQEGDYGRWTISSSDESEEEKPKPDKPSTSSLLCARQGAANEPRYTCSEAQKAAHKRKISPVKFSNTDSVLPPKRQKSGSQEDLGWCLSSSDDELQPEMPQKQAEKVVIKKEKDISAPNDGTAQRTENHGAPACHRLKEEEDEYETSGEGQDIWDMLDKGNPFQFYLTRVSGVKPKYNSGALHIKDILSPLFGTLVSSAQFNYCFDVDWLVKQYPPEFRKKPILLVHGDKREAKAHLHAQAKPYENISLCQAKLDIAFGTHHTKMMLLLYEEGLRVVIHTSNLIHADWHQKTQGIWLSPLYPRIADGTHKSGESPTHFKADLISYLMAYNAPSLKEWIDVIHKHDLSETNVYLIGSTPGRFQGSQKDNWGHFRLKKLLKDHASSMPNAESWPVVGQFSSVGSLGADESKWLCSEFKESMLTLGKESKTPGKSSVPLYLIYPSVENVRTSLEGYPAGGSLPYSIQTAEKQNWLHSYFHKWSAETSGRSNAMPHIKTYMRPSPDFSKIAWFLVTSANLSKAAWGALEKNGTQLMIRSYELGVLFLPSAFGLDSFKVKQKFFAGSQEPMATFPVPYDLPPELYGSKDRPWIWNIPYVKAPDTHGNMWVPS
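Recombinant human Tdp1 (E. coli-expressed, 1 nM final) preincubated with compounds 15 min at room temperature, then 5'-biotin/3'-phosphotyrosine-FITC DNA substrate (15 nM final) added for 5 min. AlphaScreen beads (10 ug/ml final) added 10 min; cleavage lowers signal.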
Numbers without * were called inactive; ? = inconclusive; nt = no result shown; [ ] = remark or other dose. The call rests on the fitted dose curve; in most records, active means well fitted curve in the direction sought with a large enough effect; inconclusive means small, poorly fitted or top-dose-only effect, or another doubt; inactive means no such curve, though single readings can be large; an effect the other way counts as inactive or inconclusive. On the % scale 0 is the no-effect control and ±100 the full control effect; potency means the concentration at half of the fitted maximal effect.

SMILES | RORgamma inh | Gal4-VP16 FLuc | TDP1 cell noCPT | DT40 TDP1 CPT | TDP1 block
Cc1cc(NC(=O)CSCC(=O)Nc2ccccc2Oc2ccccc2)no1 | nt | nt | ? | -24% | nt
O=C(O)c1cnn2c(-c3ccccc3)ccnc12 | 1% | -4% | 5% | 24% | nt
S=c1nc[nH]c2c1[nH]c1ccccc12 | 11µM* | 0%[0.365 µM] | -10% | -9% | 8%
Cc1ccc2nc3c(cc2c1)c(C)nn3-c1ccccc1 | 13% | 9% | -19% | 0% | nt
CCn1c(SCC(=O)OC2CCCCC2)nc2ccccc2c1=O | 19% | 1% | ? | 0% | 0%
CCOC(=O)c1cc(-c2csc(COc3ccccc3)n2)on1 | 7% | -16% | -15% | -5% | -5%
NNC(=S)Nc1c(Br)cc(F)cc1Br | 6.3µM* | ? | -16% | -5% | 9%
CCCCOc1ccc(NC(=O)C(=O)NCCCn2ccnc2)cc1 | ? | 15% | 18µM* | ? | 8%
CCOc1ccc(Cn2c3ccc(OC)cc3c3nc4ccccc4nc32)cc1OC | 13µM* | ? | ? | -42% | -1%
Clc1ccc(/C=N/NC2=Nc3cccc4cccc2c34)cc1 | 2µM* | 14µM* | ? | ? | 0%
CCOc1ccc(S(=O)(=O)Nc2ccc(O)c(Sc3ncn[nH]3)c2)cc1 | ? | 3.5µM* | ? | ? | 5%[56.1 µM]
CC(=O)c1ccc(NC(=O)c2noc3c2CCC3)cc1 | -37% | -27% | 10% | 2% | 25µM*
CNC(=O)C1CCN(S(=O)(=O)c2c(C)noc2/C=C/c2ccc(OC)cc2)CC1 | -18% | 0% | -25% | -7% | nt
CCOc1ccc(CN(C)C(=O)[C@H](Cc2ccccc2)NC(=O)OCc2ccccc2)cc1OC | ? | 4% | 21µM* | ? | 6%
O=C(NCCc1ccccc1)c1cnn(-c2ccc(F)cc2)c1-n1cccc1 | nt | nt | nt | nt | 0%
CCC(CC)C1C(C#N)=C(N)Oc2n[nH]c(-c3ccccc3)c21 (stereo unspecified) | -37% | -16% | 26µM* | ? | 2%
O=C(/C=C/c1c(F)cccc1Cl)Nc1ccc(S(=O)(=O)Nc2ncccn2)cc1 | 11% | -15% | -3% | -1% | 0%
CN1CCN(c2cc(N3CCc4ccccc4C3)c(F)cc2[N+](=O)[O-])CC1 | -17% | -22% | 21µM* | 16µM* | 7%
O=C1CC(c2cccs2)Cc2nc(NC(=O)C3CC3)ncc21 (stereo unspecified) | 27% | -7% | -7% | 2% | 0%
O=C(NCCN1CCC(n2c(=O)[nH]c3ccccc32)CC1)c1ccc(C(F)(F)F)cc1C(F)(F)F | nt | nt | 4.6µM* | 5.8µM* | nt
O=C1C=C(OCCF)CC(c2cccc(Cl)c2)O1 (stereo unspecified) | nt | nt | ? | 1% | nt
CC1(C(=O)Nc2cccc(C(F)(F)F)c2)Cc2c(-c3ccc4c(c3)OCO4)ccnc2O1 (stereo unspecified) | nt | nt | 18µM* | ? | nt
CN(C(=O)CSc1nncn2c1cc1occc12)c1ccccc1 | nt | nt | 26µM* | ? | 5%
O=C(N/N=C\c1ccc(CNS(=O)(=O)c2ccc(Cl)cc2)o1)C(=O)Nc1ccc(Oc2ccccc2)cc1 | 13µM* | 13µM* | 6.5µM* | 2.9µM* | 6%
CCCCNC(=O)c1nc(C2CCN(S(=O)(=O)c3ccccc3C(F)(F)F)CC2)oc1-c1ccccc1 | nt | nt | 16µM* | 23µM* | nt
SMILES | RORgamma inh | Gal4-VP16 FLuc | TDP1 cell noCPT | DT40 TDP1 CPT | TDP1 block
CC(C)C(=O)N1CCN(c2ccc(NC(=O)c3ccc4c(c3)OCCO4)cc2)CC1 | -20% | -3% | 1% | 4% | -8%
CN1C(=O)c2ccccc2Sc2ccc(NC(=O)Cc3c(F)cccc3Cl)cc21 | nt | nt | 7.3µM* | 13µM* | 2%
CC(=O)OCCNc1cc(SC(C)C)c2nonc2c1[N+](=O)[O-] | -6% | 6% | ? | -1% | 2%
Cc1nc(COc2ccc(C(=O)Nc3ccccc3N3CCOCC3)cc2)cs1 | 7% | -14% | 15µM* | ? | -3%[0.0935 µM]
COc1cccc(N2CCN(C(=O)c3c(C)oc4ncnc(N5CCOCC5)c34)CC2)c1 | nt | nt | -17% | 2% | 0%
C=CCC[C@H](Cc1ccc(F)cc1)C(=O)OC[C@@H]1CCCN1C(=O)[C@@H](CC=C)CC(=O)NCCO | nt | nt | 21µM* | ? | 1%
O=C(Cn1nnc2ccccc21)NC1CCCCC1 | 13% | -1% | -19% | -16% | 7%
CCOc1ccc(CNC(=O)CN2C(=O)CSc3c2c(C)nn3-c2ccccc2)cc1 | nt | nt | -14% | -1% | 5%
CCOc1ccc(C(=O)NC(=S)N2CCN(c3ccc(C(F)(F)F)cc3[N+](=O)[O-])CC2)cc1 | 0.32µM* | 0.25µM* | ? | ? | -8%
CC1=Nc2ccc(Br)cc2C(c2ccccc2)N1CC(=O)NN (stereo unspecified) | 6% | 9% | -1% | -6% | 6%
COc1cc[n+]([O-])cc1[N+](=O)[O-] | nt | nt | 2.3µM* | ? | nt
COc1ccc(CCC(=O)N2CCN(S(=O)(=O)c3ccc(C)cc3)CC2)cc1 | nt | nt | -28% | -19% | 1%
CC(/C=C/c1ccccc1)=N\NC(=O)CNC(=O)c1ccccc1Cl | 3% | 6% | -30% | -2% | 5%
Cc1ccccc1CNC(=O)c1ccc(Cn2c(SCc3cccc(F)c3)nc3cccnc32)cc1 | nt | nt | 15µM* | 15µM* | 2%
C[C@H](NC(=O)c1nc[nH]c1C(=O)NCC(=O)OCc1ccccc1)c1ccccc1 | 14µM* | ? | 18µM* | ? | nt
COC(=O)c1ccc(N2C(=O)Nc3ccccc3N2O)cc1 | -5% | -5% | 7% | 2% | 6%
OCCN(CCO)Cc1ccc(Br)cc1 | -6% | -7% | -6% | -27% | 4%
COc1ccc(NC(=O)COC(=O)Cc2ccccc2[N+](=O)[O-])cc1OC | ? | -18% | 26µM* | ? | 9%
CSCc1nc2scc(-c3ccccc3)c2c(=O)[nH]1 | 23% | 8% | 0% | 0% | 3%
O=[N+]([O-])c1ccc(S(=O)(=O)Nc2ncccn2)cc1 | -3% | -1% | 9% | -13% | nt

From PubChem
